In PubChem BioAssay (NCI):
About 83,000 compounds went through this panel and 20% of them were active in at least one assay; those are over-represented in the sample as a whole.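 Negative percent growth values reflect cell death: -40 means 40% of the cells present at the start died, and -100 means all died.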 A number with no mark means an inactive call. Active and inactive are the calls of the source. How the source made its calls: active means growth percent below 10; inactive means the rest.

Each compound was assayed on DU-145 prostate (assay: NCI-60 one-dose screen, 48 h (100 = growth as untreated, 0 = no growth, -100 = all killed)). Conditions: 10 µM unless noted.

Row | Structure (SMILES) | growth
1 | CCOC(=O)CC1CSC(Nc2ccccc2)=N1 (centres undefined) | 103%
2 | O=S(=O)(Nc1cc(Sc2cccc3cccnc23)c(O)c2ccccc12)c1ccccc1 | 15%
3 | COc1ccc(C(=O)c2cc3c(N)c(C(=O)Nc4ccccc4)sc3nc2C)cc1 | 17.7%
4 | N=c1c(S(=O)(=O)c2ccccc2)cc2c(=O)n3ccccc3nc2n1CC1CCCO1 (centres undefined) | 110%
5 | CC(C)(C)c1cc(Cl)c(O)c(CNCCO)c1 | 113%
6 | CCN(CC)CCN1C(=O)c2c(c(C)c3c(oc4ccc(O)cc43)c2C)C1=O | 0.0633% (active)
7 | Fc1cccc(-c2ccc3c(c2)C2(CCNCC2)CN3)c1 | 105%
8 | C=CC(=O)Nc1ccc(Oc2nccc(Nc3nnc(-c4ccc(C)cc4)s3)n2)cc1 | 78.5%
9 | NC1(CO)COC(c2ccccc2)OC1 (centres undefined) | 115%
10 | CCNc1ccc(-c2nc3ccccc3n3cccc23)cc1 | 86.7%
11 | CC[N+]1(CC)CC[N+]2(CCCC(C)CC2)CC1 (centres undefined) | 111%
12 | N=C(N)c1ccc(-c2ccc(-c3ccccc3)s2)cc1 | 29.5%
13 | O=C(CSc1nc(-c2ccccc2)cc(=O)[nH]1)Nc1nc(-c2ccccc2)cs1 | 97.8%
14 | Cc1nnc(-c2ccc3c(c2)nc(/C=C/c2ccccc2)n3C2CCCCC2)o1 | 91.5%
15 | O=S(=O)(NCCNc1nccc(-c2c(-c3ccc(F)c(O)c3)nc3sccn23)n1)c1ccc(F)cc1 | 34.4%
16 | CCN(CC)CCCN1C(=O)c2c(c(C)c3c(oc4ccc(O)cc43)c2C)C1=O | -58.8% (active)
17 | CCCCCCCCCCCCCCCCCC1=NC(C)(C)CN1CC(C)O (centres undefined) | 34.5%
18 | C#CC#CC#CC#CC#CC#CC#CC#CCC1OC[C@H](COC(=O)O[C@@H](C(=O)O[C@H]2C[C@@]3(O)[C@@H](OC(=O)c4ccccc4)[C@@H]4[C@]5(OC(C)=O)CO[C@@H]5C[C@H](O)[C@@]4(C)C(=O)[C@H](OC(C)=O)C(=C2C)C3(C)C)[C@@H](NC(=O)c2ccccc2)c2ccccc2)O1 (some centres undefined) | 17.3%
19 | Cc1ccc(Cl)cc1NC(=O)c1sc2nc3c(cc2c1N)C(=O)CCC3 | 77.4%
20 | CC(=O)Oc1ccc(OC(C)=O)c2ccccc12 | 116%

Row | Structure (SMILES) | growth
21 | O=C(NNC(=O)c1nc2cc(F)ccc2n2cccc12)c1cnccn1 | 44.5%
22 | C[C@H](C(=O)N(CCc1ccc(Cl)c(Cl)c1)Cc1cncs1)[C@@H]1CC[C@H](C[C@H](C)n2cc(CN3CCC(c4ccc(Cl)cc4)CC3)nn2)O1 | 112%
23 | O=C(CC(=O)Nc1cccc(C(=O)O)c1)Nc1cccc(C(=O)O)c1 | 121%
24 | C=C1CC[C@@H]2C(C)(C)[C@@H](O)CC[C@@]2(C)[C@@H]1COc1ccc2ccc(=O)oc2c1 | 91.8%
25 | CCS/C(Nc1ccccc1)=C(\C#N)C(=O)Nc1ccc(OC)cc1 | 33.8%
26 | Nc1nc(NC(=O)Nc2ccc(C(=O)O)cc2)nn1-c1ccc(S(N)(=O)=O)cc1 | 97.3%
27 | N#Cc1c(-c2ccccc2)nc(SCc2nnc(-c3ccc(Cl)cc3)o2)[nH]c1=O | 108%
28 | CCN(CC)c1ccc(/C=N/NC(=O)Cc2ccc(Nc3ccnc(C(F)(F)F)c3)cc2)c(O)c1 | 18.3%
29 | CC[C@]12C=CCN3CC[C@@]4(c5ccc(OC)cc5N(C)[C@H]4[C@@](O)(C(=O)OC)[C@@H]1OC(=O)CCC[P+](c1ccccc1)(c1ccccc1)c1ccccc1)[C@@H]32 | 18%
30 | Oc1c(CN2CCC(N3CCCCC3)CC2)cc(Cc2cc(CN3CCC(N4CCCCC4)CC3)c(O)c3ncccc23)c2cccnc12 | 37.1%
31 | Nc1c(C(=O)Nc2cccc(Cl)c2)sc2nc3c(cc12)CCCC3 | 104%
32 | C=C(c1ccc(OC)c(/C=C/C(=O)c2ccc3c(c2)OCO3)c1)c1cc(OC)c(OC)c(OC)c1 | 9.67% (active)
33 | CCCCCN(CCCCC)CC(O)c1cc(C)c2ccc3cc(C(C)C)ccc3c2c1 (centres undefined) | -77.1% (active)
34 | O=C1/C=C/[C@@H](O)[C@@H]2C[C@@H](O)C[C@H]2/C=C/CCC[C@H](CCO)O1 | 16.6%
35 | CC(=O)/C(=C/c1ccc([N+](=O)[O-])cc1)C(=O)c1ccccc1 | 92.6%
36 | CC1(C)CC[C@]23CC[C@]4(C)[C@H](CC[C@@H]5[C@@]6(C)C/C(=C/c7ccncc7)C(=O)C(C)(C)[C@@H]6CC[C@]54C)[C@H]2[C@H]1OC3 | 82.1%
37 | CCCCCCCC/C=C\CCCCCCCCOc1ccc(CC(=O)NCC[N+]2(C)CCOCC2)cc1 | 88.5%
38 | O=C(NNc1cnccn1)c1nc2cc(F)ccc2n2cccc12 | 25.7%
39 | O=C(C1=Cc2cc3ccccc3n2Cc2cnnn21)c1ccc(O)cc1 | 89.9%
